Molecules are shown by their SMILES. For some of these results: Results with a measured potency or affinity are listed apart.

What all share (design): scale not given: direction of the effect not stated beside the values
Assay [1] has as its target Protein translocase subunit SecA (Escherichia coli (strain K12)) (UniProt P10408). The assay can be described thus: Assay to Identify E. coli SecA ATPase Inhibitors. Type of assay: functional. The note with it: 30 µM.
For assay [2], the target named is T1, Ubiquitin-activating enzyme e1, putative (Leishmania donovani (strain BPK282A1)) (UniProt E9BSI1).
T1 sequence (whole entry): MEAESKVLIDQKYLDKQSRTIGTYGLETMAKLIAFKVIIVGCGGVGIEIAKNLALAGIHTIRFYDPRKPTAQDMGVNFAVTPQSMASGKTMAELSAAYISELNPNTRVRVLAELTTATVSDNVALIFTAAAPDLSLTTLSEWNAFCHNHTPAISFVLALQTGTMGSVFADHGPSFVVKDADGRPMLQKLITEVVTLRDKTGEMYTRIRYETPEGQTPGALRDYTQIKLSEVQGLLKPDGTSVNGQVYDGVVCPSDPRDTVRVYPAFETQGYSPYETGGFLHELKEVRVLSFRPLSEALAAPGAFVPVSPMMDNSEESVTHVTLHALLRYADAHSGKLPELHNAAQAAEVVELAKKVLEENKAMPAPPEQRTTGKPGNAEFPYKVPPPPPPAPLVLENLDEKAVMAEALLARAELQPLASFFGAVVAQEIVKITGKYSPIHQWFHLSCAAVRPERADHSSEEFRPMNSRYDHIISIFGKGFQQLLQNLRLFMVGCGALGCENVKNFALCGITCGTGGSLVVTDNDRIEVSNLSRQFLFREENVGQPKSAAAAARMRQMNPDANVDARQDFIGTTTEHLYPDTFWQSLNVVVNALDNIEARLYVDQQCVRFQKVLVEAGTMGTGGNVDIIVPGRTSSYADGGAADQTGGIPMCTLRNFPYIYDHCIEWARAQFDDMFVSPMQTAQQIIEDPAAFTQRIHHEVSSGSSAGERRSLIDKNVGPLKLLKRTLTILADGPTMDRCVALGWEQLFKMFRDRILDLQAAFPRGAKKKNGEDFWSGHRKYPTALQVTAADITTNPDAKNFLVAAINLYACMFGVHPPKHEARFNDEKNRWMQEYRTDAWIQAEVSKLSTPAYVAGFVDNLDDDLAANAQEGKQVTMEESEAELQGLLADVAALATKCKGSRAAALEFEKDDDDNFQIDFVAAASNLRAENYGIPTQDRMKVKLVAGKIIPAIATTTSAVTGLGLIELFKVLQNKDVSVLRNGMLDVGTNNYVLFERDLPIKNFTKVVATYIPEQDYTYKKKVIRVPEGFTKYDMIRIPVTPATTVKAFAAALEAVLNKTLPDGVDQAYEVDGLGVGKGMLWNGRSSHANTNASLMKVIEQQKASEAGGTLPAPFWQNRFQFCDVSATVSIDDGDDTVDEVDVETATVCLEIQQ
Nature of the assay: Leishmania donovani Ubiquitin Activating Enzyme (LdE1). Type of assay: functional. The note with it: 30 µM.

The target of assay [3] is AMP-activated protein kinase, AMPK (Homo sapiens) (UniProt P54646+O43741+P54619+Q9UGJ0+Q9Y478+Q13131+Q9UGI9). Nature of the assay: AMP-dependent Kinase enzyme assay. An in vitro enzyme assay that detects ADP turnover that is directly proportional to AMPK activity. This uses naive AMPK that is activated during the assay with MK-8722. Type of assay: functional. The note with it: 30 µM.

In assay [4] the target is Sialic acid-binding Ig-like lectin 9 (Homo sapiens) (UniProt Q9Y336). The assay can be described thus: Hs-Siglec9 ALPHAscreen SOP 20170721. The note with it: 10 µM.
Another assay relates to Trypanosoma cruzi. The assay can be described thus: Trypanosoma cruzi phosphomannomutase and mannose-1-phosphate guanylyltransferase assay. Format: functional. The note with it: 10 µM.
The target of assay [5] is T2, Arginase-2, mitochondrial (Homo sapiens) (UniProt P78540).
T2 sequence (whole entry): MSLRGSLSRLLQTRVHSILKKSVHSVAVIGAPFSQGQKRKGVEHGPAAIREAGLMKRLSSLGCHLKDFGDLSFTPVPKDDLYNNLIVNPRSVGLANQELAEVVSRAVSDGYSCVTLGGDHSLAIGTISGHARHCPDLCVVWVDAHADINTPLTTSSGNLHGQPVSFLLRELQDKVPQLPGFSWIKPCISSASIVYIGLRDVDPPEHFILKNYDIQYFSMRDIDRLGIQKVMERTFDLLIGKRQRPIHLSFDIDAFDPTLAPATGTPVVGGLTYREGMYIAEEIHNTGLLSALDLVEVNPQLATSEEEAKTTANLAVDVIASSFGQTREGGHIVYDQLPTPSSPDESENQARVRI
Nature of the assay: in vitro enzyme assay to detect the production of urea directly proportional to the activity of Arginase II. Also: in the data most compounds retested in dose-response had high values. Type of assay: functional. The note with it: 33.3 µM.

The target of assay [6] is T3, Proteasome subunit beta (Trypanosoma cruzi) (UniProt O96673).
T3 sequence (whole entry): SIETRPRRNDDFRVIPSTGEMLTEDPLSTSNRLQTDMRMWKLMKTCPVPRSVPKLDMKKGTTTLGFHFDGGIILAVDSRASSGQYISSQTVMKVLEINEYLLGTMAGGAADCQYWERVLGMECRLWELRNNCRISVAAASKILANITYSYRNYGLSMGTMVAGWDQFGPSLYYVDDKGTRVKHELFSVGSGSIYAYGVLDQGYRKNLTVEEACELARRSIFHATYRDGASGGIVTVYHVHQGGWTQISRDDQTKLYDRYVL
Nature of the assay: Trypanosoma cruzi proteasome chymotrypsin-like activity (TcProtChymo) assay. Also: in the data most compounds retested in dose-response had high values. Format: functional. The note with it: 9.37 µM.

Another assay is filed under the species Homo sapiens. Nature of the assay: To identify inhibition of the IFN signalling (Jak-Stat) pathway via expression of an eGFP reporter gene under the control of an IFN-stimulated response element (ISRE) containing MxA promoter. Type of assay: functional. The note with it: 30 µM.
In assay [7] the target is T4, Tyrosyl-tRNA synthetase, putative (Trypanosoma cruzi (strain CL Brener)) (UniProt Q4DSP6).
T4 sequence (whole entry): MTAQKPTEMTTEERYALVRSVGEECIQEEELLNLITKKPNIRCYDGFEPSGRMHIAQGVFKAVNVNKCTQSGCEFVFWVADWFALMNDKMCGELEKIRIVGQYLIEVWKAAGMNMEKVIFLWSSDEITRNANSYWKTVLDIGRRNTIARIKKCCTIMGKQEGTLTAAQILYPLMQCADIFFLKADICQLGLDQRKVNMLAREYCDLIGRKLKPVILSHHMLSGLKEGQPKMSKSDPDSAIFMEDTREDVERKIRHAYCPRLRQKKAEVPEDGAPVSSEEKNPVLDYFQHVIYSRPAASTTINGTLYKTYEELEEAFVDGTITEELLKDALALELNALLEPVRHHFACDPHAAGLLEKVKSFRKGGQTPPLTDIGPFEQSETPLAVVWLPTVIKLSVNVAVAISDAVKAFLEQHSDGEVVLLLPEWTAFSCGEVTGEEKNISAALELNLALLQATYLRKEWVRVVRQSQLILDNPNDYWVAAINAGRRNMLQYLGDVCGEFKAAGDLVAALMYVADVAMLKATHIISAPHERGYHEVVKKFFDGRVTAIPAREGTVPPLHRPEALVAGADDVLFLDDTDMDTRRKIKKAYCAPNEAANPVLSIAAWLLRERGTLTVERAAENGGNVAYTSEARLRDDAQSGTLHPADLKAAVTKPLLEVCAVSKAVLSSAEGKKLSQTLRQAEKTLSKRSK
Nature of the assay: Trypanosoma cruzi tyrosyl tRNA synthetase (TcYRS) _High Tyrosine SOP. Also: in the data most compounds retested in dose-response had high values. The note with it: 30 µM. Type of assay: functional.

Assay [8] concerns the target T4, Tyrosyl-tRNA synthetase, putative (Trypanosoma cruzi (strain CL Brener)). The assay can be described thus: Trypanosoma cruzi tyrosyl tRNA synthetase (TcYRS) SOP. Type of assay: functional. The note with it: 30 µM.
Assay [9] concerns the target Chromo domain-containing protein 1 (Saccharomyces cerevisiae (strain ATCC 204508 / S288c) (Baker's yeast)) (UniProt P32657). The assay can be described thus: ScCHD-1 Enzyme Inhibition Assay. Also: in the data most compounds retested in dose-response had high values. Type of assay: functional. The note with it: 30 µM.

Protein translocase subunit SecA (Escherichia coli (strain K12)), sequence (P10408 whole entry): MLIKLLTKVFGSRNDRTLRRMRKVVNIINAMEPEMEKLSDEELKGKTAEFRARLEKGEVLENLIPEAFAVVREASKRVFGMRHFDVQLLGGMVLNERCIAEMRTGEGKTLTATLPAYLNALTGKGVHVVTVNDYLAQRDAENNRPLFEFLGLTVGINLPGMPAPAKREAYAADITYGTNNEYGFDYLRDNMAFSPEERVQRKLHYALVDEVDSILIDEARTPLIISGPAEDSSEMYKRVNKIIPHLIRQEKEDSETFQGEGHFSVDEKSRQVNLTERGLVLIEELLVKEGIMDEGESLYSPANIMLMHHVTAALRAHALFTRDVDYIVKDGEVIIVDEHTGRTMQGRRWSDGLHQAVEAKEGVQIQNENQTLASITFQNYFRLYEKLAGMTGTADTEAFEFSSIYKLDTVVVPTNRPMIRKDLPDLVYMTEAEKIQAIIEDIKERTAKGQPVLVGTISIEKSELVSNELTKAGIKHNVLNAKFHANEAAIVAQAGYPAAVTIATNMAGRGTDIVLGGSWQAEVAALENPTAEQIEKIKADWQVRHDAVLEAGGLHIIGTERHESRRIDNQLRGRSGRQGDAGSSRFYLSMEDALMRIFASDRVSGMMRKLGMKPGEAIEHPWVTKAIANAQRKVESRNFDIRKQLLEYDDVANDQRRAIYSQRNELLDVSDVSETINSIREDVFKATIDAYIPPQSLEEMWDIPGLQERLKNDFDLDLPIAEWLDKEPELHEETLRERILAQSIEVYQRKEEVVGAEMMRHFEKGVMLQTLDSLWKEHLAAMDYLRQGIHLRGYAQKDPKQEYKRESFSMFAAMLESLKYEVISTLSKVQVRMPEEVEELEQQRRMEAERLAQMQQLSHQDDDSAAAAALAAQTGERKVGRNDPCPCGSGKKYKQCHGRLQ
Chromo domain-containing protein 1 (Saccharomyces cerevisiae (strain ATCC 204508 / S288c) (Baker's yeast)), sequence (P32657 whole entry, the tested form may be a part): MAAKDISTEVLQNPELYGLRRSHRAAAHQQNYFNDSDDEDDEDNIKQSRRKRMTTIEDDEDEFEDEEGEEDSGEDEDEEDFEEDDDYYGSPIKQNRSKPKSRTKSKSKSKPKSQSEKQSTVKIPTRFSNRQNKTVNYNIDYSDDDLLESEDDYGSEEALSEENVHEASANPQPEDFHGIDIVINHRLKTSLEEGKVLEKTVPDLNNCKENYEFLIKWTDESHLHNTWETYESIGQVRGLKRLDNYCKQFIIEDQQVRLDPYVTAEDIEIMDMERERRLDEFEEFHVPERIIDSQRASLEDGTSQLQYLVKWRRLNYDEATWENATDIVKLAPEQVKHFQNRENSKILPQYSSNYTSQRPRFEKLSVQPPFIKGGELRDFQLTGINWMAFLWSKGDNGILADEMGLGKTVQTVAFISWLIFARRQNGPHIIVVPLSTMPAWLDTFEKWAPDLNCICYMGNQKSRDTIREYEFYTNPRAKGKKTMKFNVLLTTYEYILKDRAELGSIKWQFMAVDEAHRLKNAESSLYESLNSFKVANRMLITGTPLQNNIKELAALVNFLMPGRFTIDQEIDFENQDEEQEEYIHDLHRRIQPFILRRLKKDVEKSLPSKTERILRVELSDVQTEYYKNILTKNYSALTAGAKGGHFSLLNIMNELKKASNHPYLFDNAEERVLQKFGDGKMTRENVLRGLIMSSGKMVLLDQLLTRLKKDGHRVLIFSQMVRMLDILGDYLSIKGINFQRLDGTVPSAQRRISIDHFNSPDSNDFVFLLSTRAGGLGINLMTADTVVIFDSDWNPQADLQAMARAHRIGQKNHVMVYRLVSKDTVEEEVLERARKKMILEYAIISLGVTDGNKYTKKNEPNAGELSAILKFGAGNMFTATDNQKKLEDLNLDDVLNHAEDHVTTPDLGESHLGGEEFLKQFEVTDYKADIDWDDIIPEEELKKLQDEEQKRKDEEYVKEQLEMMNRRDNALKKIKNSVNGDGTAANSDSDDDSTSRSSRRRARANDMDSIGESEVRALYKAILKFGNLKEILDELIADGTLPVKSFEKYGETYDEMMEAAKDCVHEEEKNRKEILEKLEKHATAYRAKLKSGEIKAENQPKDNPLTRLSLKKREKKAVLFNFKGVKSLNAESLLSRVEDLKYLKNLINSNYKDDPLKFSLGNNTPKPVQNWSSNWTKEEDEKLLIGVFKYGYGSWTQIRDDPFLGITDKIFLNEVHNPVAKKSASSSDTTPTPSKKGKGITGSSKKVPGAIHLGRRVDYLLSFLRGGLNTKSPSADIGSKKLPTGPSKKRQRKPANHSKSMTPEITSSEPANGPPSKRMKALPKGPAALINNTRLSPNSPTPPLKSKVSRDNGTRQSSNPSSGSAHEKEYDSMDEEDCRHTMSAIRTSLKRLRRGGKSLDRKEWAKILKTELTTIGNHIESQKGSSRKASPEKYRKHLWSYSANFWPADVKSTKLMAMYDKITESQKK
Sialic acid-binding Ig-like lectin 9 (Homo sapiens), sequence (Q9Y336 whole entry): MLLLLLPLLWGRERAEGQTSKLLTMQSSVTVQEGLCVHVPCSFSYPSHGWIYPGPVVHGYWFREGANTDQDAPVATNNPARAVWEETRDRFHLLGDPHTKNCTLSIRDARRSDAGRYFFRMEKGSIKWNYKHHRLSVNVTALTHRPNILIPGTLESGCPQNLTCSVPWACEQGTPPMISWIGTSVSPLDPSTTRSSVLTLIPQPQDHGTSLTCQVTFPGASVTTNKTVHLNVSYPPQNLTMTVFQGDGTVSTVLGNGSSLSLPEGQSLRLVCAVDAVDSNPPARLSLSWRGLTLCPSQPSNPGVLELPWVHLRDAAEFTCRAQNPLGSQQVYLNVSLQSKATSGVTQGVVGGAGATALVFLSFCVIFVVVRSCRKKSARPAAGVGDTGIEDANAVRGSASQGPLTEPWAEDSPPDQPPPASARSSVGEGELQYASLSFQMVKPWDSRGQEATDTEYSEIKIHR

Turning to `CN(CC1COc2ccccc2O1)C(=O)NCCCn1cncn1` (stereo unspecified), the Percent Effect in assay [1] was -0.909%; in assay [2] it was 18.4%; in [3], 0.582%; in [4], 5.7%; in the assay on Trypanosoma cruzi, 2.63%; in [5], 2.3%. Further, the Percent Effect in assay [6] is 6.52%; in the assay listed under Homo sapiens, 8.47%; in [7] it was 6.37%; in assay [8], 24.4%; in [9] it was -11.6%.

For the molecule `O=C1CC(c2cccnc2)C2(CCN(C(=O)c3ccncc3)CC2)N1` (stereo unspecified), the Percent Effect is -4.11% in assay [1]; 10.8% in assay [2]; 2.03% in assay [3]; -3.18% in assay [4]; 3.81% in the assay on Trypanosoma cruzi; -4.78% in [5]. In addition, the Percent Effect in assay [6] was 17.9%; in the assay filed under Homo sapiens, -0.901%; in assay [7], 4.32%; in [8], 15.4%; in [9] it was 1.46%.

Turning to `COCCC(=O)N1CC2(CCN(Cc3ccoc3)C2)C1`, the Percent Effect in assay [1] is -1.14%; in assay [2], 13.3%; in assay [3], 3.09%; in assay [4], -10.1%; in the assay with Trypanosoma cruzi it was -6.69%; in [5] it was 5.36%. For the same molecule, the Percent Effect was 17.7% in [6]; 9.94% in the assay listed under Homo sapiens; 4.25% in assay [7]; 1.28% in [8]; -1.88% in assay [9].

With `O=C(N[C@@H]1CN(Cc2cccs2)[C@@H]2CCCO[C@@H]21)C1CC1`, the Percent Effect in [1] is 2.58%; in [2], 8%; in assay [3], 2.54%; in assay [4] it was 23.2%; with Trypanosoma cruzi, -7.34%; in assay [5] it was -53.6%. The Percent Effect in [6] was 13.3%; in the assay listed under Homo sapiens, 1.32%; in assay [7] it was 2.08%; in assay [8] it was 20%; in [9], -6.29%.

On to `CO[C@@H]1CC[C@H]2[C@H]1OCCN2C(=O)COc1ccc(F)cc1`, for which the Percent Effect in assay [1] is 0.9%; in assay [2], -2.7%; in assay [3] it was 12.4%; in assay [4] it was 0.225%; with Trypanosoma cruzi, -4.01%; in assay [5] it was 3.5%. The Percent Effect was 15.3% in [6]; 3.76% in the assay listed under Homo sapiens; 4.32% in assay [7]; -2.56% in assay [8]; 0.177% in assay [9].

Turning to `Cc1nnc(N2CCCC3(CN(Cc4ccc(C)s4)CCO3)C2)o1` (stereo unspecified), the Percent Effect in [1] was 0.137%; in [2], 5.48%; in [3], -2.15%; in assay [4] it was 8.14%; in the assay with Trypanosoma cruzi, 3.97%; in [5], -5.19%. Also, the Percent Effect in [6] is 13.1%; in the assay listed under Homo sapiens it was -2.59%; in [7], 2.08%; in assay [8] it was 6.17%; in [9], -3.69%.

Consider `CN(C)S(=O)(=O)N1CCC[C@]2(C[C@@H](Oc3ccccn3)CO2)C1`, for which the Percent Effect was -0.984% in assay [1]; 7.79% in assay [2]; 2.82% in [3]; 5.42% in [4]; -4.63% in the assay with Trypanosoma cruzi; -5.81% in assay [5]. For the same molecule, the Percent Effect in assay [6] was 9.75%; in the assay filed under Homo sapiens, 5%; in [7], -1.06%; in [8] it was 6.41%; in assay [9], -6.01%.

As to `c1cncc(-c2ccc3c(c2)C2(CC3)CCN(c3nncs3)CC2)c1`, the Percent Effect in assay [1] was -0.421%; in assay [2] it was 0%; in assay [3], 3.46%; in assay [4], 8.96%; with Trypanosoma cruzi it was 5.56%; in assay [5], 1.6%. Also, the Percent Effect in assay [6] amounted to 14.5%; in the assay filed under Homo sapiens it was 47.4%; in assay [7] it was 14.6%; in assay [8] it was 8.64%; in [9] it was 2.02%.

As to `CC(O)CN1CCC(CNCc2c[nH]nc2C(C)(C)C)CC1` (stereo unspecified), the Percent Effect was -6.44% in [1]; 18.9% in assay [2]; -5.82% in assay [3]; 1.39% in [4]; -6.7% in the assay on Trypanosoma cruzi; -2% in assay [5]. Besides, the Percent Effect in [6] is 11.9%; in the assay listed under Homo sapiens, 13.9%; in assay [7], 4.43%; in assay [8] it was 3.7%; in [9] it was -9.13%.

With `Cc1ncsc1C(=O)NC1CCN(Cc2ccc(C#N)cc2)CC1`, the Percent Effect in assay [1] is -4.4%; in [2], 18.2%; in assay [3] it was 0.609%; in [4] it was 12.4%; in the assay with Trypanosoma cruzi it was 1.12%; in assay [5] it was -2.49%. For the same molecule, the Percent Effect is 5.74% in assay [6]; 32.5% in the assay listed under Homo sapiens; 3.88% in assay [7]; 12.2% in [8]; -7.46% in assay [9].

As to `Cc1nn(C)c2cnn(CC(=O)NCCc3ccccc3)c12`, the Percent Effect in assay [1] was -4.41%; in [2], 6.67%; in assay [3], 5.28%; in assay [4] it was 4.15%; in the assay on Trypanosoma cruzi, -2.16%; in assay [5], -12.5%. For the same molecule, the Percent Effect in assay [6] is 13.3%; in the assay listed under Homo sapiens, 1.66%; in [7], 5.29%; in assay [8], 17.9%; in assay [9], -8.21%.

Source of the values: ChEMBL document CHEMBL3988442, “University of Dundee, Small-Polar-MMV Screening Library” (2021).
